# Pin1 inh: blocks the human prolyl isomerase Pin1 | hit rate 0.009% among 390,000 | Q13526 | Pin1 FP peptide displacement, HiFluor488, 10 min | Potency, µM (titrated, usually from 115 µM), for inactives: top-dose activity, negative = inhibition, usual class: inhibitors | AID 504891; active = well fitted inhibition curve with a large enough effect in the polarisation, with a control signal flat, not every such curve was filed as active; inconclusive = small, poorly fitted or top-dose-only effect, or effect the other way, or a change in a side signal; inactive = no such curve, though single readings can be large or run the other way; the % refers to the polarisation; note: % is set by controls: 0 for no effect and ±100 for the full control effect
# Target sequence (Q13526 whole entry, looked up): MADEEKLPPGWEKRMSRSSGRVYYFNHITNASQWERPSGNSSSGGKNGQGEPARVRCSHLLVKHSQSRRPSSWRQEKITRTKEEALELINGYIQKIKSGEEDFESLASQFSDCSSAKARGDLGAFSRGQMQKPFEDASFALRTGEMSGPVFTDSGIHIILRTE
# Nrf2 activator: Nrf2 pathway activation | Potency, µM (titrated, usually from 46.1 µM), inactives show top-dose activation, most hits filed as activators | AREc32 ARE-luciferase reporter (MCF7-derived line), luminescence, 24 h | hit rate 0.31% among 410,000 | AID 624171; note: % of control where 0% means no effect; nearly all actives have a fitted effect of over 65% in size
#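 Cells of the AREc32 ARE-luciferase line are plated in OPTI-MEM containing 5% FBS and left overnight at 37 deg C. Compounds are pinned in, incubation continues 24 hr, and firefly luciferase signal is then measured.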
# A549 viability: counter-screen for Nrf2 inhibitors: cytotoxicity in A549 cells. A549 ARE-Fluc cells, CellTiter-Fluor viability, 18-24 h. Potency, µM (top dose mostly 46 µM), inactives show at the top dose activity change, negative = cytotoxicity, most hits filed as inhibitors. hit rate 0.16% among 390,000; note: % is set by controls: 0 for no effect and ±100 for the full control effect
#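 Cytotoxicity counterscreen: CellTiter-Fluor fluorescence was measured in A549 ARE_Fluc cells after 18-24 h of compound exposure in a concentration series. The subsequent BugLite luminescent read reports ARE-luciferase activity.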
# Nrf2 block: blocks Nrf2 signaling; A549 ARE-Fluc reporter, luciferase luminescence, 18-24 h; Potency, µM (doses to about 46 µM), inactives show top-dose activity change, negative = inhibition, usual class: inhibitors; hit rate 2.1% among 360,000; AID 504444; note: % is set by controls: 0 for no effect and ±100 for the full control effect; nearly all actives have a fitted effect of over 60% in size
#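 Two sequential reads on A549 ARE_Fluc cells exposed to compound for 18-24 h: a CellTiter-Fluor fluorescence read for viability, then a luciferase luminescence read for Nrf2/ARE activity.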
# The depositor's hits bear a star; ? = inconclusive; nt = no result given. Only some compounds are listed: those with a hit (about 2.2% of all), similar ones and a draw of the others. Unless noted, calls come from the whole dose curve; as a rule, active = well fitted curve in the direction sought with a large enough effect; inconclusive = small, poorly fitted or top-dose-only effect, or another doubt; inactive = no such curve, though single readings can be large; an effect the other way counts as inactive or inconclusive. Potency is the fitted concentration of half-maximal effect.
SMILES,Pin1 inh,Nrf2 activator,A549 viability,Nrf2 block
COc1ccc(C(=O)CC(=O)c2ccccc2)cc1,6%,1%,0%,?
Fc1ccccc1-n1ncc2c1ncn1nc(COc3ccc(Cl)cc3)nc21,15%,0%,1%,12%
Cc1ccccc1OCC(=O)N/N=C/c1cc2ccccc2nc1Cl,5%,1%,-27%,18µM*
O=C(/C=C/c1ccc(Br)o1)NC(c1ccccc1)c1ccccc1,36%,5%,-9%,26µM*
CCOc1cccc(C2C=C(c3ccc4c(c3)OCO4)NC(c3ccc(Cl)cc3)N2)c1O (stereo not given),-1%,nt,0%,-10%
Cc1c(C(=O)NCc2cccnc2)oc2ccc(S(=O)(=O)N3CC(C)CC(C)C3)cc12 (stereo not given),-4%,0%,0%,-5%
Cc1cc(C(=O)COC(=O)c2ccccc2O)c(C)n1CC1CCCO1 (stereo not given),-5%,-2%,0%,?
Cc1cc(C)cc(N2CCn3c2nc2c3c(=O)n(CCc3ccccc3)c(=O)n2C)c1,?,5%,0%,?
CCc1ccc(CNC(=O)c2ccc3nc(SCc4ccc(F)cc4)n(C)c3c2)cc1,13%,4%,-10%,?
COc1ccc(C(=O)NCCn2cc(SCC(=O)NCCc3ccc(OC)c(OC)c3)c3ccccc32)cc1,2%,6%,-14%,-12%
CCCCN(CC)S(=O)(=O)c1ccc(C(=O)Nc2nnc(CSC)o2)cc1,-10%,-2%,-21%,?
Cc1cc(C)c(C)c(S(=O)(=O)NCc2ccncc2)c1C,2%,0%,-18%,13µM*
CCC(CO)[n+]1c(C)cc(/C=C2\Sc3ccccc3N2Cc2ccccc2)cc1C (stereo not given),?,-1%,?,15µM*
Oc1cccc2ccc(/C=C/c3c(F)cccc3Cl)nc12,-2%,1µM*,1%,30%
COc1ccc(C2C(C(=O)Nc3ccccc3)=C(C)Nc3nc(-c4ccccc4Cl)nn32)cc1OC (stereo not given),-2%,11%,-4%,?
Cc1ccc(-c2cc(C(F)(F)F)c(C#N)c(SCCC#N)n2)o1,-25%,7.1µM*,-2%,7%
O=C(CSc1nc2ccccc2c(=O)[nH]1)Nc1ccc([N+](=O)[O-])cc1,9%,-1%,-6%,16µM*
Cc1noc(C)c1S(=O)(=O)N1CCC(C(=O)N2CCN(c3cccc(C(F)(F)F)c3)CC2)CC1,18%,0%,-15%,18µM*
Nc1nc(N)c2c(OCC3CCN(Cc4ccccc4F)CC3)cccc2n1,-2%,nt,nt,nt
Cc1ccccc1C(=O)Nc1cccc(NC(=O)c2ccc(C(C)(C)C)cc2)c1,?,1%,-19%,?
COc1ccc(NS(=O)(=O)c2ccc3oc(SCc4ccc(F)cc4)nc3c2)cc1,1%,4%,-5%,18µM*
CC(=O)c1c(C)[nH]c(C(=O)OCC(=O)N2CCN(S(=O)(=O)c3ccc(C)cc3)CC2)c1C,1%,0%,-4%,16µM*
COc1ccc(C)cc1NC(=O)C(Cc1ccccc1)NS(=O)(=O)c1ccc(Br)s1 (stereo not given),3%,3%,-9%,?
COC(=O)c1ccc(N2CCC(c3cc(-c4ccc(OC)cc4)n[nH]3)CC2)c([N+](=O)[O-])c1,7%,0%,-30%,?
O=C(N/N=C/c1cccnc1)c1cccc(NC(=O)c2ccc(Cl)cc2)c1,23%,-1%,0%,18µM*
SMILES,Pin1 inh,Nrf2 activator,A549 viability,Nrf2 block
c1ccc(-c2nccc(-c3ccco3)n2)nc1,-4%,?,-5%,?
O=C(/C(C=Nc1ccc(Br)cc1)=C(/O)c1ccco1)C(F)(F)F,?,29%,-6%,?
O=C(Nc1cccc(S(=O)(=O)Nc2ccc(Cl)cc2)c1)c1cc2c(s1)CCCC2,7%,8%,?,23µM*
COc1ccc(CN(C)C(=O)C(Cc2ccccc2)NC(=O)c2ccccc2)cc1F (stereo not given),-3%,-1%,-1%,-29%
O=S(=O)(Nc1cc(O)cc2cccnc12)c1ccc(Br)s1,?,nt,-2%,14%
COc1cc(C(=O)Nc2scc(-c3ccc(Br)cc3)c2C(=O)O)cc(OC)c1OC,-19%,-1%,-16%,16µM*
Nc1cc(S(=O)(=O)Nc2ccc(Cl)cc2)ccc1N1CCOCC1,-4%,0%,-9%,16µM*
Cc1cccc(CNc2ncnc3ccc(-c4ccc5c(c4)OCCO5)cc23)c1,?,4%,?,15µM*
CCOc1ccc(S(=O)(=O)Nc2ccc(F)cc2)c(C)c1C,-4%,3%,-27%,18µM*

# Screens (PubChem)
